Screens (PubChem BioAssay)
RGS4-Gao reg: modulates binding of RGS4 to human Galphao | hit rate 0.33% among 220,000 | Multiplexed bead flow cytometry; actives lie on both sides | AID 1415 | P09471 | binding response (% of control), % at 10 µM; in the data active = binding response below about 49% or above about 150%; inactive = in between;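 also: fluorescent Galphao activated with aluminum fluoride binding bead-coupled RGS4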
Target sequence (P09471 whole entry, looked up): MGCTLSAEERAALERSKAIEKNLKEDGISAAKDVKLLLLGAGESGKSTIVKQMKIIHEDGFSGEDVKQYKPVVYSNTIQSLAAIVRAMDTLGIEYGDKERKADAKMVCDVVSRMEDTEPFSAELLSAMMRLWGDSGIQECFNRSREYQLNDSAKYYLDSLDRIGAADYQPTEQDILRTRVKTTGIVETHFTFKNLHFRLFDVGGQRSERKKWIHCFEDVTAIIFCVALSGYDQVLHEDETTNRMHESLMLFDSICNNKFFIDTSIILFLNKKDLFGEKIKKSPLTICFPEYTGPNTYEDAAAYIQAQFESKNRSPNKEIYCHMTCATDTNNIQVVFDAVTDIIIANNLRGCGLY
RGS7-Gao reg: regulators of human RGS7-Galphao interaction | Multiplexed bead flow cytometry, RGS7-Galphao binding; actives lie on both sides | binding response (% of control), % at 10 µM | hit rate 0.35% among 220,000 | P09471; in the data active = binding response below about 49% or above about 150%; inconclusive = no clear call, values can overlap the other calls; inactive = in between;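 also: fluorescent Galphao held in activated GDP-AlF4 state binding bead-coupled RGS7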
Avidin fluor: compound fluoresces at 488/530 nm on avidin beads. fluorescence (KMESF) at 10 µM. hit rate 0.38% among 220,000. compound fluorescence 488/530 nm, flow cytometry; active compounds read high; in the data active = fluorescence above about 47
RGS16-Gao: modulates binding between human RGS16 and Galphao; O15492+P09471; bead-based flow cytometry RGS16-Galphao binding, fluorescence; actives lie on both sides; binding response (% of control), % at 10 µM; hit rate 0.38% among 220,000;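 also: Galphao activated by GDP with aluminum fluoride before binding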
GSH bead fluor: GSH bead compound fluorescence profile | fluorescence (KMESF) at 10 µM | hit rate 0.25% among 190,000 | GSH beads flow cytometry, compound fluorescence 488/530 nm; active compounds read high; in the data active = fluorescence above about 89;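 also: glutathione beads carrying GST-tagged Bcl family fusion proteins plus one bare bead set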
RGS8-Gao reg: regulators of human RGS8-Galphao interaction; P09471; multiplexed bead flow cytometry, RGS8-Galphao binding; actives lie on both sides; response (percent of control binding), % at 10 µM; hit rate 0.34% among 220,000; AID 1423; in the data active = response below about 60% or above about 140%; inactive = in between;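 also: Galphao activated as the GDP aluminium fluoride complex binding bead-coupled RGS8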
RGS-Gao: RGS4-Galphao interaction regulator (human) | hit rate 99% among 1,600 | shares compounds with RGS16-Gao | AID 1504 | multiplexed bead flow cytometry, RGS–Galpha-o binding | RGS4–Galpha-o binding response, % at 10 µM;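 also: fluorescently labeled Galpha-o bound to GDP with aluminium fluoride binding biotinylated RGS beads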
Avidin counter: interferes with biotinylated probe binding to avidin beads; shares compounds with RGS16-Gao; streptavidin beads, fluorescein-biotin binding, flow cytometry; inhibition, % at 10 µM; 1,700 tested, under 10 active;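 active = inhibition above 50%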;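 also: median green fluorescence of gated singlet beads compared with DMSO control wells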
RGS8-Gao single: confirmation of regulators of human RGS8-Galphao interaction | binding response (% of control), % at 10 µM | AID 1836 | shares compounds with RGS16-Gao | bead-based flow cytometry RGS8-Galphao binding, fluorescence; actives lie on both sides | hit rate 3% among 1,700; in the data active = binding response below about 72% or above about 130%; inactive = in between;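 also: Galphao activated as GDP AlF4 complex before binding bead RGS8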
RGS7-Gao confirm: RGS7-Galphao interaction regulation, single point confirmation. response (percent of control binding), % at 10 µM. shares compounds with RGS16-Gao. bead-based flow cytometry RGS7-Galphao binding; actives lie on both sides. hit rate 7.8% among 1,700. AID 1837; in the data active = response below about 75% or above about 130%; inactive = in between;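 also: fluorescent Galphao activated with GDP and aluminum fluoride binding bead-coupled RGS7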
RGS16-Gao conf: confirmation of regulators of human RGS16-Galphao interaction | shares compounds with RGS16-Gao | bead-based flow cytometry, RGS16-Galphao binding; actives lie on both sides | response (% of control binding), % at 10 µM | hit rate 4% among 1,700; in the data active = response below about 74% or above about 130%; inactive = in between;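 also: Galphao activated as the GDP aluminium fluoride complex binding bead-coupled RGS16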
RGS4-Gao confirm: RGS4-Galphao interaction regulation, single point confirmation; shares compounds with RGS16-Gao; RGS4-Galphao binding, multiplexed bead flow cytometry; actives lie on both sides; hit rate 4% among 1,700; binding response (% of control), % at 10 µM; in the data active = binding response below about 74% or above about 130%; inactive = in between
RGS19-Gao single: confirmation of regulators of human RGS19-Galphao interaction; shares compounds with RGS16-Gao; bead-based flow cytometry RGS19-Galphao binding; actives lie on both sides; response (percent of control binding), % at 10 µM; hit rate 5% among 1,700; AID 1841; in the data active = response below about 50% or above about 160%; inactive = in between
Target sequence (P09471 whole entry, looked up): as above
Target sequence (P49795 whole entry, looked up): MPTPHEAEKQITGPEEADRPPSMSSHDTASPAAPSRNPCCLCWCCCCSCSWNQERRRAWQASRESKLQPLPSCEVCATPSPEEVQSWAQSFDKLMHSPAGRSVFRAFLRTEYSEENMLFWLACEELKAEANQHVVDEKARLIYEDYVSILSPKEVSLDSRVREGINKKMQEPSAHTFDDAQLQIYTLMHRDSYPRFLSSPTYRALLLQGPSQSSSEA
Of the large screens only hits and unclear results are named; the others gave an inactive call (follow-up assays come after a bar, where shown); [ ] = remark or other dose. Most compounds without a hit are left out; they make up all but 1.2% or so of the library. Unless noted, no rule for the calls is given here.

COCCCNCCCOc1ccc(C)cc1Br	none
Cc1ccccc1-n1c(SCC(=O)c2c(N)n(C)c(=O)n(C)c2=O)nc2sc3c(c2c1=O)CCCC3	RGS16-Gao 22 | RGS-Gao 88 | Avidin counter inactive | RGS8-Gao single inactive | RGS7-Gao confirm inactive | RGS16-Gao conf inactive | RGS4-Gao confirm inactive | RGS19-Gao single inactive
Clc1ccc(Cl)c2sc(N3CCCC3)nc12	none
CCOC(=O)/C(C#N)=N/Nc1c(C)n(C)n(-c2ccccc2)c1=O	none
Cc1nn(-c2ccccc2)c2sc(C(=O)N3CCCCC3)cc12	none (no result: RGS4-Gao reg, RGS7-Gao reg, Avidin fluor, RGS16-Gao, RGS8-Gao reg) | Avidin counter inactive | RGS8-Gao single inactive | RGS7-Gao confirm inactive | RGS16-Gao conf inactive | RGS4-Gao confirm inactive | RGS19-Gao single inactive
CSc1ncccc1C(=O)Nc1nc2c(C)cccc2s1	none
CCCCC(=O)Nc1ccc(NC(=S)NC(=O)c2cccs2)cc1OC	none
CC(=O)Nc1ccccc1C(=O)C(=O)Nc1ccc(C)c(C)c1	RGS16-Gao 251[activator] | RGS-Gao 110 | Avidin counter inactive | RGS8-Gao single inactive | RGS7-Gao confirm inactive | RGS16-Gao conf inactive | RGS4-Gao confirm inactive | RGS19-Gao single inactive
CN(c1ccccc1)S(=O)(=O)c1cccc(C(=O)Nc2ccc3c(c2)CCC3)c1	RGS16-Gao 18.5 | RGS-Gao 101.8 | Avidin counter inactive | RGS8-Gao single inactive | RGS7-Gao confirm inactive | RGS16-Gao conf inactive | RGS4-Gao confirm inactive | RGS19-Gao single inactive
COc1ccc(NC(=O)CC(NCCc2ccccc2)C(=O)O)c(OC)c1 (stereo unspecified)	none
Cc1ccc(C(C(=O)NC2CCCC2)N(C(=O)Cc2cccs2)c2cccc(C)c2C)o1 (stereo unspecified)	none
COc1ccccc1NC(=O)Cn1nnc2sc3c(c2c1=O)CC(C)(C)OC3	RGS7-Gao reg inconclusive (no result: GSH bead fluor)
COC(=O)c1cnn(-c2ccc(F)cc2F)c1/C=N/NC(N)=S	RGS7-Gao reg inconclusive (no result: GSH bead fluor)
CCCCS(=O)(=O)C1CCS(=O)(=O)C1 (stereo unspecified)	none
O=C(Nc1ccccn1)C(=O)Nc1ccccn1	RGS7-Gao reg inconclusive (no result: GSH bead fluor)
NC(=O)c1ccccc1NC(=O)Nc1cccc(Cl)c1Cl	none
CCN1c2cccc3cccc(c23)S1(=O)=O	RGS4-Gao reg 155[activator], RGS7-Gao reg 155[activator] | Avidin counter inactive | RGS8-Gao single inactive | RGS7-Gao confirm inactive | RGS16-Gao conf inactive | RGS4-Gao confirm inactive | RGS19-Gao single inactive
Cc1onc(-c2ccccc2Cl)c1C(=O)Nc1ncn[nH]1	RGS16-Gao -1.7 | RGS-Gao 85.8 | Avidin counter inactive | RGS8-Gao single inactive | RGS7-Gao confirm inactive | RGS16-Gao conf inactive | RGS4-Gao confirm inactive | RGS19-Gao single inactive
CCc1ccccc1S(=O)(=O)Cc1ccc(C(=O)NCc2cccs2)o1	none
c1cc2c(cn1)cnc1cscc12	none
O=C(NC12CC3CC(CC(C3)C1)C2)OCCNC1CCCCC1	RGS7-Gao reg inconclusive (no result: GSH bead fluor)
Cc1ncsc1CCOC(=O)C1C2CC3CC(C2)CC1C3 (stereo unspecified)	RGS16-Gao 21.6 | RGS-Gao 91.9 | Avidin counter inactive | RGS8-Gao single inactive | RGS7-Gao confirm inactive | RGS16-Gao conf inactive | RGS4-Gao confirm inactive | RGS19-Gao single inactive
CCCc1nc(SCC(=O)c2ccc(OC)cc2)c2ccccc2n1	none (no result: RGS4-Gao reg, RGS7-Gao reg, Avidin fluor, RGS16-Gao, RGS8-Gao reg) | Avidin counter inactive | RGS8-Gao single inactive | RGS7-Gao confirm inactive | RGS16-Gao conf inactive | RGS4-Gao confirm inactive | RGS19-Gao single inactive
O=C(CN1CCN(c2ccccc2O)CC1)NC(c1ccccc1)c1ccccc1	RGS16-Gao 244[activator] | RGS-Gao 114 | Avidin counter inactive | RGS8-Gao single inactive | RGS7-Gao confirm inactive | RGS16-Gao conf inactive | RGS4-Gao confirm inactive | RGS19-Gao single inactive
CC(=O)N1CCc2c(sc(NC(=O)CN3C(=O)c4ccccc4C3=O)c2C(N)=O)C1	RGS7-Gao reg 157[activator] | RGS-Gao 146 | Avidin counter inactive | RGS8-Gao single inactive | RGS7-Gao confirm inactive | RGS16-Gao conf inactive | RGS4-Gao confirm inactive | RGS19-Gao single inactive
Cc1cc(=O)oc2cc(Oc3ncccc3[N+](=O)[O-])ccc12	none
Oc1ccc(-c2n[nH]c(=S)n2-c2ccc3c(c2)OCCO3)c(O)c1	RGS16-Gao 15 | RGS-Gao 99 | Avidin counter inactive | RGS8-Gao single inactive | RGS7-Gao confirm inactive | RGS16-Gao conf inactive | RGS4-Gao confirm inactive | RGS19-Gao single inactive
CC(C)CC(NC(=O)c1ccccc1)C(=O)OCC(=O)Nc1ccc(Br)cn1 (stereo unspecified)	RGS7-Gao reg 238[activator], Avidin fluor 346 | RGS-Gao 137 | Avidin counter inactive | RGS8-Gao single inactive | RGS7-Gao confirm inactive | RGS16-Gao conf inactive | RGS4-Gao confirm inactive | RGS19-Gao single inactive
CN(C)/C=C1\C=C2C(=O)c3ccccc3N2C1=O	RGS4-Gao reg 242.1[activator], RGS7-Gao reg inconclusive, Avidin fluor 92, RGS16-Gao 224.5[activator] (no result: GSH bead fluor) | Avidin counter inactive | RGS8-Gao single 142.7[activator] | RGS7-Gao confirm 354.6[activator] | RGS16-Gao conf 268.3[activator] | RGS4-Gao confirm 271.3[activator] | RGS19-Gao single 374.4[activator]
CCCC(=O)Nc1cccc(NC(=O)c2cccc([N+](=O)[O-])c2C)c1	RGS16-Gao 205[activator] | RGS-Gao 110 | Avidin counter inactive | RGS8-Gao single inactive | RGS7-Gao confirm inactive | RGS16-Gao conf inactive | RGS4-Gao confirm inactive | RGS19-Gao single inactive
CCOC(=O)c1c(C)nc(SCC(N)=O)c(C#N)c1-c1ccccc1	RGS16-Gao 182[activator] | RGS-Gao 111 | Avidin counter inactive | RGS8-Gao single inactive | RGS7-Gao confirm inactive | RGS16-Gao conf inactive | RGS4-Gao confirm inactive | RGS19-Gao single inactive
COc1ccc(CCNC(=O)COC(=O)c2cc(OC)c(OC)cc2OC)cc1OC	RGS4-Gao reg 173[activator], RGS7-Gao reg 172[activator], RGS16-Gao 199[activator], RGS8-Gao reg 174[activator] | Avidin counter inactive | RGS8-Gao single inactive | RGS7-Gao confirm inactive | RGS16-Gao conf inactive | RGS4-Gao confirm inactive | RGS19-Gao single inactive
O=C(O)C(Cc1cn[nH]n1)=NO	RGS7-Gao reg inconclusive (no result: GSH bead fluor)
Cc1cccc(C2N=C(N)Nc3nc4ccccc4n32)c1 (stereo unspecified)	RGS7-Gao reg inconclusive (no result: GSH bead fluor)
